Here are results for 40 compounds from PubChem BioAssay (EPA / NIEHS).

Each structure is given as a SMILES string. Activity calls are given as the source filed them. The calls were made as follows: active = hit-call score of the fitted dose curve at least 0.9, where 1 is the maximum; inactive = score below 0.9.

Read-out in the test: Cytochrome P450 (CYP24A1), CYP24A1 (gene 1591)
The test is described as follows: LTEA_HepaRG_CYP24A1: Life Technologies and Expression Analysis (LTEA) Assay for Cytochrome P450 (CYP24A1) using HepaRG (AID 2283478). The following applies: mRNA level, 48 h; actives raise or lower the signal. As for the experimental part: LTEA_HepaRG is a cell based, multiplexed-readout assay that uses HepaRG, a human liver cell line, with measurements taken at 48 hours after chemical dosing on a 96-well plate.LTEA_HepaRG_CYP24A1 is one of 102 assay component(s) measured in the LTEA HepaRG cell culture assay. It is a marker of NR mediated metabolism.Data from the assay component LTEA_HepaRG_CYP24A1 was analyzed into 1 endpoint. This assay endpoint, LTEA_HepaRG_CYP24A1, was analyzed with bidirectional fitting relative to DMSO as the negative control and baseline of activity. Using a type of inducible reporter, measures of mRNA induction for gain or loss-of-signal activity can be used to understand regulation of transcription factor activity. To generalize the intended target to other relatable targets, this assay endpoint is annotated to the cyp intended target family, where the subfamily is xenobiotic metabolism.
A total of 1060 chemcials from the ToxCast library were tested in eight-point concentration-response experiments. Cell culture and cytotoxicity assays were conducted at Thermo Fisher Scientific's Custom Services facility (Madison, WI). A single lot of human HepaRG cells (Thermo Fisher Scientific, Frederick, MD) was used for the cell culture experiments. 96-well format collagen type I coated plates of human HepaRG cells were prepared using established methods. Briefly, cryopreserved HepaRG cells were thawed, plated at a density of approximately 100,000 cells/well in HepaRG Thaw, Plate, and General Purpose media (HPRG770, Thermo Fisher Scientific), and incubated for 48 hours. 0.5% DMSO was selected as vehicle control to balance the requisite need of DMSO in HepaRG cultures to maintain differentiation (for example, baseline metabolism, proportions of hepatocytes vs. cholangiocytes), while enabling further hepatic receptor pathway activation (for example, PXR and CAR) in response to chemical exposure. 48 hours after plating, the culture medium was replaced with HepaRG Serum-Free Incudtion Media. Cells were exposed to each test chemical in duplicate and maintained in CO2 incubators for another 48 hours. Chemical plates were thawed to room temperature and 200x concentrations of treatment groups were prepared. 8-point conentration-reponse curves were made with the highest exposure at 100 uM, followed by half-log dilutions, all in 0.5% DMSO. Each test plate contained variouse controls, induction positive controls (1mM phenobarbital), cytotoxicity positive controls ([…] aflatoxin B1), vehicle controls (0.5% DMSO), and total lysis controls (0.5% DMSO). Cell morphology images were taken using an Essen IncuCyte FLR automated microscope, with six 96-well plates imaged in about 24 minutes. Images were captured and exported and JPEG files. Spent culture media was transfered to black-well plates for the LDH assay, and remaining media was sorted at -80 C for later use. Cells were treated with RLT buffer and frozen until shipped for gene expression analysis. Total RNA was isolated from the cell suspension in 75 uL of Buffer RLT (Qiagen, Germantown, MD 20874) by Quintiles/Expression Analysis (Durham, NC) using a custom isolation procedure. Total RNA from each plate well was transferred to a preamplification plate. Fluidigm's 96.96 Dynamic ArrayTM (Fluidigm, Amsterdam, the Netherlands) technology was used for gene expression analyses by quantitative reverse transcription polymerase chain reaction (qRT-PCR, performed by Quintiles/Expression Analysis, Durham, NC)89. Standard TaqManTM Assays (Applied Biosystems/ThermoFisher Scientific, Foster City, CA) were used to assess the expression of 93 genes selected based on their selectivity and sensitivity to important hepatic receptors known to be modulated by environmental chemicals; importance in human hepatocyte functionality; and hepatotoxicity. […]
Turning to `O=C(Oc1ccc(Br)cc1)N1CCN2CCC1CC2`, the result was inactive.
`CCC12COCN1COC2`: the outcome was inactive.
With `CS(=O)(=O)NC(=O)c1cc(Oc2ccc(C(F)(F)F)cc2Cl)ccc1[N+](=O)[O-]` the entry was “inactive”; with `Clc1ccc(C(c2ccc(Cl)cc2)C(Cl)Cl)cc1`, “inactive”.
In the case of `OCCCBr`, the result was inactive.
`CC(C)N(Cc1ccccc1)C(=O)C(C)(C)C`: the compound was classed as inactive.
Consider `[As]#[In]`, for which the result was inactive.
As to `CN(C)c1ccc(C(=O)c2ccc(N(C)C)cc2)cc1`, the result was inactive.
To `OCCCl` belongs “inactive”; to `CC(C)COC(=O)c1ccccc1C(=O)OCC(C)C`, “inactive”.
As to `N#CC(Br)(Br)C(N)=O`, the call was inactive.
To `Oc1ccc2ccc3cccc4ccc1c2c34` belongs “inactive”; to `CCCCCCCCn1sccc1=O`, “inactive”.
Turning to `Clc1ccccc1Cl`, the result was inactive.
As for `c1ccc2c(c1)oc1ccccc12`, the compound was classed as inactive.
With `Cc1cccc(N)c1N`, the compound was classed as inactive.
As for `Cn1cc(-c2ccccc2)c(=O)c(-c2cccc(C(F)(F)F)c2)c1`, the compound was called inactive.
`COP(=S)(OC)SCN1C(=O)c2ccccc2C1=O`: the outcome was inactive.
For the compound `O=C(N[C@H](c1ccccc1)[C@@H]1CN2CCC1CC2)c1c(Cl)ccc(C(F)(F)F)c1Cl`, the compound was classed as inactive.
With `Nc1ccc([N+](=O)[O-])cc1`, the outcome was inactive.
On to `c1ccc(N=Nc2ccccc2)cc1`, for which the outcome was inactive.
Regarding `c1ccc(NNc2ccccc2)cc1`, the result was inactive.
For the compound `CN(C)c1ccccc1`, the compound was classed as inactive.
In the case of `Nc1ccc(Cc2ccc(N)cc2)cc1`, the compound was classed as inactive.
For the compound `COC(=O)c1ccccc1N`, the compound was classed as inactive.
To `CCOc1cccc(C2(N3CCN(c4ccccc4)CC3)CCC(C)CC2)c1` (stereo not given) belongs “inactive”; to `N#CC(Br)Br`, “inactive”.
To `CC(O)CCO` (stereo not given) belongs “inactive”; to `ClC1=C(Cl)[C@]2(Cl)[C@H]3[C@H]([C@@H]4C=C[C@H]3C4)[C@@]1(Cl)C2(Cl)Cl`, “inactive”; to `CC(C)(C)OOC(=O)c1ccccc1`, “inactive”.
Regarding `CCC(C)c1ccc(O)cc1` (stereo not given), the compound was classed as inactive.
Consider `CCCCCCCCCCCCCN1CC(C)OC(C)C1` (stereo not given), for which the call was inactive.
To `Cc1ccc(N=C=O)cc1N=C=O` belongs “inactive”; to `CCCCC(CC)COC(=O)c1ccc(C(=O)OCC(CC)CCCC)c(C(=O)OCC(CC)CCCC)c1` (stereo not given), “inactive”.
As for `CC(C)(O)c1cnn2c(-c3ccc(F)c(-c4c(F)cccc4C#N)c3)cnc2n1`, the outcome was inactive.
For the compound `Cc1cc(N=Nc2ccccc2C)ccc1N`, the compound was classed as inactive.
Turning to `C=CCc1ccc2c(c1)OCO2`, the outcome was inactive.
Take `CCN(CC)CCO`: the outcome was inactive.
Turning to `O=C(Nc1ccccc1)c1ccccc1I`, the outcome was inactive.
On to `CCCCCCCCOC(=O)c1ccc(C(=O)OCCCCCCCC)c(C(=O)OCCCCCCCC)c1`, for which the compound was called inactive.
